# Measured values from the supplement of paper PMC8728848.
# About 410 targets per protein were measured; listed, in parts, are those with the strongest signals and a random draw of the rest.
# B1: MGL6A (Homo sapiens) (protein)
# chain: MTRTYENFQYLENKVKVQGFKNGPLPLQSLLQRLCSGPCHLLLSLGLGLLLLVIICVVGFQNSKFQRDLVTLRTDFSNFTSNTVAEIQALTSQGSSLEETIASLKAEVEGFKQERQAVHSEMLLRVQQLVQDLKKLTCQVATLNNNGEEASTEGTCCPVNWVEHQDSCYWFSHSGMSWAEAEKYCQLKNAHLVVINSREEQNFVQKYLGSAYTWMGLSDPEGAWKWVDGTDYATGFQNWKPGQPDDWQGHGLGGGEDCAHFHPDGRWNDDVCQRPYHWVCEAGLGQTSQESH
# How the values were obtained:
# Experiment in all cases: glycan array binding signal (z-score within array); higher = stronger binding
# Settings in all cases: glycan notation: IUPAC condensed, linker removed
# [1] = molecular target: Man(a1-3)[Man(a1-6)]Man(b1-4)GlcNAc(b1-4)GlcNAc
# Outline: (§1)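 Arrays were curated from the Consortium for Functional Glycomics database, 3228 in total, and kept only where the protein sequence was available. Binding is expressed as a within-array Z-score. This score was averaged across arrays of the same protein sequence at different concentrations or buffers and across linkers, and negative values can be read as non-binding.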
# Man(b1-4)GlcNAc = molecular target: Man(b1-4)GlcNAc
# Outline: as §1
# [2] = molecular target: Neu5Ac(a2-3)Gal(b1-3)GlcNAc(b1-3)GalNAc
# Outline: as §1
# [3] = molecular target: Neu5Ac(a2-3)Gal(b1-3)[GlcNAc(b1-6)]GalNAc
# Outline: as §1
# Neu5Ac(a2-3)Gal(b1-4)Glc = molecular target: Neu5Ac(a2-3)Gal(b1-4)Glc
# Outline: as §1
# [4] = molecular target: Neu5Ac(a2-3)Gal(b1-4)GlcNAc(b1-3)Gal(b1-3)GlcNAc
# Outline: as §1
# [5] = molecular target: Neu5Ac(a2-3)Gal(b1-4)GlcNAc(b1-6)GalNAc
# Outline: as §1
# [6] = molecular target: Neu5Ac(a2-3)Gal(b1-4)[Fuc(a1-3)]GlcNAc(b1-6)[Neu5Ac(a2-3)Gal(b1-3)]GalNAc
# Outline: as §1
# [7] = molecular target: Neu5Ac(a2-6)Gal(b1-3)GlcNAc(b1-3)[Gal(b1-4)GlcNAc(b1-6)]Gal(b1-4)Glc
# Outline: as §1
# [8] = molecular target: Neu5Ac(a2-6)Gal(b1-4)GlcNAc(b1-2)Man
# Outline: as §1
# [9] = molecular target: Neu5Ac(a2-8)Neu5Ac(a2-3)[GalNAc(b1-4)]Gal(b1-4)Glc
# Outline: as §1
# [10] = molecular target: Neu5Ac(b2-6)Gal(b1-4)GlcNAc
# Outline: as §1
# [11] = molecular target: Neu5Gc(a2-3)Gal(b1-3)GlcNAc
# Outline: as §1
# [12] = molecular target: Neu5Gc(a2-3)Gal(b1-4)GlcNAc
# Outline: as §1
# [13] = molecular target: Neu5Gc(a2-8)Neu5Ac(a2-3)Gal(b1-4)GlcNAc
# Outline: as §1
binder,measurement,setting,value
B1,glycan array binding signal (z-score),[1],-0.224
same,glycan array binding signal (z-score),Man(b1-4)GlcNAc,-0.258
same,glycan array binding signal (z-score),[2],-0.273
same,glycan array binding signal (z-score),[3],-1.57
same,glycan array binding signal (z-score),Neu5Ac(a2-3)Gal(b1-4)Glc,-0.45
same,glycan array binding signal (z-score),[4],-0.277
same,glycan array binding signal (z-score),[5],3.89
same,glycan array binding signal (z-score),[6],-0.153
same,glycan array binding signal (z-score),[7],-0.259
same,glycan array binding signal (z-score),[8],-0.302
same,glycan array binding signal (z-score),[9],2.18
same,glycan array binding signal (z-score),[10],-0.277
same,glycan array binding signal (z-score),[11],-0.256
same,glycan array binding signal (z-score),[12],-0.228
same,glycan array binding signal (z-score),[13],-0.273
